Compounds with a hit are over-represented: about 4.7% of the library has one in this group of screens.
D1 agonist – agonists of human D1 dopamine receptor; P21728; HEK293 T-REx D1 cells, calcium flux, agonist mode; activation, % at 2 µM; 360,000 tested, 1% active; in the data active = activation above about 30%; note: 0% is about no effect
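Tetracycline-induced HEK293 TREx D1 cells, force-coupled to calcium signalling, were dye-loaded with a no-wash calcium kit. Compound was pin-added after a 10 s baseline. Fluorescence was read kinetically at 1 cycle/s for 180 s, with calcium rises flagged as agonism.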
TRHR enhancer-1 – allosterically enhances the human TRH receptor; P34981; TRHR cells, fluo-8 calcium fluorescence, EC20 TRH enhancement; enhancement, % at 2 µM; 360,000 tested, 0.66% active; in the data active = enhancement above about 30%; note: 0% is about no effect
Target sequence (P34981 whole entry, looked up): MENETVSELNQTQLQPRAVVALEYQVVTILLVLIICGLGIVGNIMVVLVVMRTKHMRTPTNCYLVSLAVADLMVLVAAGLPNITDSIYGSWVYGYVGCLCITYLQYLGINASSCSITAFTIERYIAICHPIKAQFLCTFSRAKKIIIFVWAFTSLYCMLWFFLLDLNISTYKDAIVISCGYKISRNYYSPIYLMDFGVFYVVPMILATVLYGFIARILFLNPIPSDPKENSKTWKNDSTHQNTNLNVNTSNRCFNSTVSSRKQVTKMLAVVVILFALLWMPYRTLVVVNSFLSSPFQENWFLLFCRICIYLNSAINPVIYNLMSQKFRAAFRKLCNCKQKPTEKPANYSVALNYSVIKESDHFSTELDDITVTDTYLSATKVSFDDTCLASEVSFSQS
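Enhancer read-out: after compound pinning and an initial kinetic agonist-mode read, an EC20 of TRH (10 nM final) was injected and fluo-8 calcium signal (Ex 480/Em 530) followed at 1 s/cycle for 100 cycles in TRHR-expressing cells.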
D1 PAM – enhances dopamine response at the human D1 receptor; 360,000 tested, 0.036% active; P21728; HEK293 TREx D1 cells, calcium flux, dopamine EC20 potentiation; AID 504651; potentiation, % at 10 µM; in the data active = potentiation above about 30%; note: 0% is about no effect
D1 antag – human D1 dopamine receptor antagonism; 360,000 tested, 3.2% active; AID 504652; activity change, negative = inhibition, % at 10 µM; HEK293 TREx D1 cells, calcium flux, dopamine EC80; stronger effect = lower value; in the data active = activity change below about -30%; note: % is set by controls: 0 for no effect and ±100 for the full control effect
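Calcium flux readout: force-coupled, inducible Hek293 Trex D1 line, cells induced overnight at 30 C with tetracycline, dye-loaded 30–90 min at RT. Antagonism scored against EC80 dopamine challenge given 180 s after compound.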
TRHR agonist-1 – TRH receptor (human) agonism; 360,000 tested, 0.18% active; P34981; activation, % at 2 µM; AID 493084; TRHR cells, calcium flux fluo-8, FDSS agonist mode; in the data active = activation above about 30%; note: 0% is about no effect
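Steps: seed TRHR cells overnight; add fluo-8 no-wash Ca dye, RT 30 min–1.5 h; record 10 s baseline; pin-transfer compounds; monitor fluorescence 1 cycle/s for the agonist window. Calcium increases flag candidate agonists.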
TRHR enhancer-2 – human TRH receptor allosteric enhancement confirmation; activity change, negative = inhibition, % at 46.1 µM; AID 493076; 970 tested, under 10 active; shares compounds with TRHR enhancer-1; TRH receptor cell assay, enhancer confirmation qHTS;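 note: compound effect scored on response to added TRH at EC20 of 10 nM; 0% is about no effect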
TRHR agonist-2 – human TRH receptor agonism confirmation; TRHR-expressing cells, agonist activation read-out; Potency, µM (top dose mostly 46.1 µM), without a hit: at the top dose activation, most hits filed as activators; AID 493078; shares compounds with TRHR enhancer-1; 970 tested, 8% active; note: potency is the fitted concentration of half-maximal effect; 0% is about no effect; nearly all actives have a fitted effect of over 75% in size
* hit, by the source's call; u = inconclusive; x = not tested or not shown. Unless noted, calls come from the whole dose curve; as a rule, active = well fitted curve in the direction sought with a large enough effect; inconclusive = small, poorly fitted or top-dose-only effect, or another doubt; inactive = no such curve, though single readings can be large; an effect the other way counts as inactive or inconclusive.

SMILES	D1 agonist	TRHR enhancer-1	D1 PAM	D1 antag	TRHR agonist-1	TRHR enhancer-2	TRHR agonist-2
O=C(COC(=O)c1cccnc1Cl)Nc1cccc(S(=O)(=O)N2CCCCC2)c1	16	54*	-1	-5	0	-6	4%
COc1ccc(CCN2CCCn3c2nc2c3c(=O)[nH]c(=O)n2C)cc1OC	2	8	-3	3	0	x	x
Oc1c(/C=N/c2ccccn2)sc2ccccc12	14	41*	-2	10	7	7	u
COCCOC(=O)C1=C(C)N(c2ccccc2)C(=O)NC1c1cccc([N+](=O)[O-])c1 (stereo not drawn)	0	50*	-3	-7	-1	-19	0%
O=C(COc1ccc(Cl)cc1)NCc1nnc(SCC(=O)Nc2ccccc2F)o1	0	44*	-4	-10	0	2	0%
CC(C)CN(CCCNC(=O)c1cc(-c2ccc(Br)s2)nc2ccccc12)CC(C)C	-1	-3	2	10	0	x	x
O=C(NCc1ccc(F)cc1)c1c(O)c2cccc3c2n(c1=O)CCC3	1	-1	-4	2	0	x	x
COc1ccc(Br)cc1CSC(=N)N	22	3	-5	-6	-1	x	x
Fc1ccc(CNc2ncccn2)cc1	-1	42*	9	-13	-1	2	-1%
COc1ccc(Br)cc1C(=O)Nc1ccc(C(=O)NCC(C)C)cc1	2	46*	-8	5	-2	10	1%
COc1ccc(OCC(O)CN2C(=O)c3ccccc3C2=O)cc1 (stereo not drawn)	1	-1	3	0	-1	x	x
CCc1ccc(-c2cc(C)no2)cc1S(=O)(=O)N1CCC(C)CC1	5	-3	-2	2	0	x	x
O=C(NCCCN=C1NS(=O)(=O)c2ccccc21)c1ccc(F)cc1	13	58*	-3	-2	1	2	5%
COc1ccc(-n2nnc(-c3nc(-c4ccc5c(c4)OCO5)no3)c2C)cc1Cl	2	2	-3	-11	0	x	x
CC1CCn2c(nc3cc(C(=O)NCc4ccc(OC(C)C)cc4)ccc32)C1 (stereo not drawn)	-1	0	1	-8	-1	x	x
C[C@@H](C(=O)N1CCNCC1)n1cc(CCCN=C(N)N)nn1	6	64*	-2	0	0	-2	-1%
C=CCNC(=O)c1c(N)n(-c2cccc(S(N)(=O)=O)c2)c2nc3ccccc3nc12	9	43*	2	-14	1	-3	u
CC(C)c1ccc(NC(=O)CCS(=O)(=O)c2ccc(Br)s2)cc1	16	-10	-1	-9	-2	x	x
Cc1ccc(C(=O)N[C@@H](Cc2ccccc2)C(=O)N2CCC3(CC2)NCCc2[nH]cnc23)cc1C	-1	4	1	3	0	x	x
CC(=O)NCCC1CCN(c2nc3nonc3nc2N(C)Cc2ccccc2)CC1	2	47*	-5	10	0	-4	0%
Fc1cccc(CCN2CCN=C2Nc2ccccc2)c1	20	-2	-5	-18	9	x	x
Cc1cccc(N2CCN(C(=O)c3cccn3-c3nnc(N4CCCCC4)s3)CC2)c1C	2	0	2	-4	-1	x	x
COc1ccccc1/C=C1\C(=O)Nc2ccccc21	1	41*	-4	2	0	-9	-1%
CCN1CCN(Cc2c(O)ccc3c2O/C(=C\c2ccc(C)cc2)C3=O)CC1	19	-6	-7	-1	26	7	u
O=C(O)CCCC(=O)N1N=C(c2ccccc2)CC1c1ccc2nccnc2c1 (stereo not drawn)	3	46*	-1	6	0	1	0%
SMILES	D1 agonist	TRHR enhancer-1	D1 PAM	D1 antag	TRHR agonist-1	TRHR enhancer-2	TRHR agonist-2
CCCCOc1ccccc1NC(=O)CC1Sc2ccccc2NC1=O (stereo not drawn)	17	-5	-2	-2	0	x	x
N#C/C(=C/c1ccc(F)cc1)c1nc(CCN2C(=O)c3ccccc3C2=O)cs1	22	7	-8	-18	28	-1	3%
CN(CCCn1c(=S)[nH]c2ncccc2c1=O)Cc1ccccc1	3	46*	-4	-12	-1	3	-1%
O=C1C2CC=CCC2C(=O)N1c1ncn[nH]1 (stereo not drawn)	3	2	-1	0	-1	x	x
COC(=O)/C=C1\SC(=Nc2ccc(Cl)c(Cl)c2)NC1=O	2	1	0	10	0	x	x
CCOc1cccc2sc(N(Cc3cccnc3)C(=O)C3CCCCC3)nc12	3	12	4	x	0	x	x
COc1ccc(OC)c(C(c2c(C)[nH][nH]c2=O)c2c(C)[nH][nH]c2=O)c1	0	50*	-9	-20	1	-1	1%
Cc1ccc(C)c(N2CCN(C(=O)C(C)n3c(C)c4cnn(-c5ccccc5)c(=O)c4c3C)CC2)c1 (stereo not drawn)	-2	2	-3	-8	-1	x	x
CCCCSc1nc2c(cnn2-c2ccc(Cl)cc2)c(=O)[nH]1	3	42*	1	-2	0	-1	0%
Cc1ccccc1CCN(C(=O)CN1C(=O)c2ccccc2S1(=O)=O)C(C(=O)NCC1CCCO1)c1ccncc1 (stereo not drawn)	1	3	0	-12	0	x	x
CN(C)c1ccc(CNC(=O)Cc2ccc(NC(=O)N3CCCCc4ccccc43)cc2)cc1	6	0	3	7	0	x	x
O=C1/C(=C\c2ccc(O)cc2)SC(=S)N1c1cccnc1	66*	-2	-6	-2	36*	-6	u
Cc1c(C2(O)C(=O)Nc3ccc(F)cc32)c(=O)n(-c2ccccc2)n1C (stereo not drawn)	3	50*	-1	4	0	0	-1%
CCn1c(N2CCN(C(=O)NC3CCCCC3)CC2)nc2ccccc21	-1	-7	-1	2	0	x	x
CCCCOc1ccc(OCCSc2nc3ccccc3n2CC(=O)O)cc1	1	56*	-3	5	0	4	-1%
Cc1ncoc1C(=O)N1CCCC(CCC(=O)NCc2ccccc2F)C1 (stereo not drawn)	0	45*	-3	6	0	-7	1%
C=CCN1C(=O)c2ccccc2C1(O)Cc1ccccc1 (stereo not drawn)	1	4	1	-22	0	x	x
COc1cccc(NC(=O)CSc2nc(=O)[nH]c3c2CCCC3)c1	-1	3	0	x	1	x	x

Screening results deposited in PubChem by National Center for Advancing Translational Sciences (NCATS).
